The source made the active and inactive calls. No rule for the calls is given here.

This test is described as follows: HepG2 cell cytotoxicity, dose response, cytotoxicity control, dry powder samples (AID 1035472). Particulars: HepG2 viability, ATP luminescence (CellTiter-Glo), 72 h; series mostly up to 100 µM.

With `Cn1c(NC(=O)c2ccccc2)nc2c3cnccc3ccc21`, the call was inactive.
